Bioassay records: PubChem BioAssay, National Center for Advancing Translational Sciences (NCATS)
Shown are actives, neighbours in structure and some others; about 2.4% of the full set was active somewhere.
D2 PAM-1: potentiates the human D2 dopamine receptor allosterically. P14416. DiscoveRx D2 beta-arrestin cells, luminescence, 90 min; 100% = 57 uM dopamine signal. potentiation, % (test concentration not listed). hit rate 0.23% among 360,000. AID 624464; in the data active = potentiation above about 50%
Target sequence (P14416 whole entry, looked up): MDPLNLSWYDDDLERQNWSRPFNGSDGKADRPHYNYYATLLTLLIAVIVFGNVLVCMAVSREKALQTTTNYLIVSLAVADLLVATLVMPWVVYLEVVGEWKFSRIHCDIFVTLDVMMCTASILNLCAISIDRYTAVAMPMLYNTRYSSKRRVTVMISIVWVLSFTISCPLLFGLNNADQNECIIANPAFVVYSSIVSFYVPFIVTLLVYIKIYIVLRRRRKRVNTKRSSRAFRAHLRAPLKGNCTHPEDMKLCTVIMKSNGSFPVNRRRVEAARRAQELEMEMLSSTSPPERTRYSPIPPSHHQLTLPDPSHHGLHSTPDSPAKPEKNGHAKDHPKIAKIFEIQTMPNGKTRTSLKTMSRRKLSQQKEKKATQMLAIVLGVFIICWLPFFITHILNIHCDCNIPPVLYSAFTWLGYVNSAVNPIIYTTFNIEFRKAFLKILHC
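D2 cells co-treated with compound plus 50 nM dopamine (EC20) for 90 min at 37 deg C to detect potentiation. Beta-arrestin recruitment was read as enzyme-fragment luminescence after 1 h at ambient temperature. Full response was set by 57 uM dopamine.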
D2 ag-1: D2 dopamine receptor (human) agonism; HEK293 T-REx D2 cells, calcium flux agonist mode; activation, % at 2 µM; hit rate 0.53% among 340,000;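 active = activation over 3 SD above normal in the single-dose calcium agonist read, cut at about 30% in these data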; also: 0% is about no effect
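HEK293 Trex D2 cells, tetracycline-induced, o/n 30 C 5% CO2; no-wash Ca dye, RT 30–90 min; 10-cycle baseline, 23 nl cpd added, kinetic Ca read 180 s; agonist hits = positive Ca response.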
D2 antagonist: D2 dopamine receptor (human) antagonism; P14416; HEK293 TREx D2 cells, calcium flux, dopamine EC80; inhibition, % at 10 µM; hit rate 2% among 340,000; AID 485344; in the data active = inhibition above about 30%; inactive = below that, where a call was filed; also: 0% is about no effect
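HEK293 T-REx D2 cells, tet-induced, calcium dye no-wash. Cpd pintool add, 180 s kinetic, then EC80 DA, 180 s kinetic. Ca flux read.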
D2 ag-2: agonists of human D2 dopamine receptor (beta-arrestin) | P14416 | DiscoveRx PathHunter D2 beta-arrestin, luminescence, 90 min; 100% = 57 uM dopamine signal | activation, % (no concentration beside the values) | hit rate 0.084% among 360,000 | AID 624465; in the data active = activation above about 40%
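DiscoveRx PathHunter D2 beta-arrestin cells (2,100/well) attached overnight, then compound-stimulated 90 min at 37 C in HBSS/10 mM HEPES/0.1% Tween-20 buffer; beta-galactosidase complementation read by luminescence after 1 h at ambient temperature. Dopamine 57 uM final (EC100) as control.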
D2 PAM-2: D2 dopamine receptor (human) potentiation | hit rate 0.34% among 340,000 | AID 485347 | HEK293 T-REx D2, calcium flux, EC20 dopamine potentiation | potentiation, % at 10 µM | P14416;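 active = potentiation over 3 SD above the plate norm, cut at about 30% in these data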; also: 0% is about no effect
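Calcium flux readout, no-wash dye, 1 read/s. Inducible HEK293 Trex D2 line, overnight 30 C. Compound alone 180 s (agonist flags), then EC20 dopamine, another 180 s to score potentiation.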
Numbers without * were called inactive; ? = inconclusive; nt = no result shown.

SMILES	D2 PAM-1	D2 ag-1	D2 antagonist	D2 ag-2	D2 PAM-2
COc1ccc(N2CCN(Cc3nc(N)nc(Nc4ccc(C)c(Cl)c4)n3)CC2)cc1	-12	2	-10	1	-4
O=C1/C(=C\c2ccco2)SC(=S)N1c1ccccc1	-6	-1	47*	3	0
O=C(COC(=O)c1ccc(O)cc1)Nc1ccccc1[N+](=O)[O-]	-41	2	38*	9	-3
COc1ccccc1N1CCN(Cc2nc(-c3ccc(F)cc3)oc2C)CC1	-14	2	80*	-4	-30
Cc1ncc([N+](=O)[O-])n1Cc1cccc2ccccc12	-4	-2	9	-1	8
CCOc1ccccc1NC(=O)CSc1nnc2c(CC)c(C)nc(N)n12	-5	3	35*	-1	nt
COc1cccc(-n2c(C)nc3c(cnn3-c3ccc(C)c(C)c3)c2=O)c1	nt	0	nt	nt	-5
O=C(Nc1cccc(F)c1)Nc1ccccn1	-10	0	87*	-4	-23
CCc1nc(N2CCC3(CC2)OCCO3)c2nnn(Cc3ccccc3Cl)c2n1	-3	0	-9	0	34*
OCCC1CN(Cc2cccc3nccnc23)CCN1C1CCCC1 (centres undefined)	-16	0	-10	1	-11
CCc1cc(=O)[nH]c(SCc2nc(-c3cccc(Cl)c3)no2)n1	nt	nt	nt	nt	0
O=C(CCNS(=O)(=O)c1ccc2c(c1)CCCC(=O)N2)NCc1ccccc1Cl	nt	nt	nt	nt	-2
CCCCCCCC(=O)N/N=C(\C)c1ccc(O)cc1O	-26	-2	72*	1	-21
COc1ccc(/C=C\c2onc(C)c2S(=O)(=O)N2CCC(C(=O)Nc3ccccc3OC)CC2)cc1	nt	1	nt	nt	nt
O=C(O)Cc1ccc(-n2cccc2)cc1	-6	0	37*	0	0
O=C(Cn1c(-c2cccs2)cc2ccccc21)N1CCN(c2ccc(F)cc2)CC1	nt	0	nt	nt	4
O=c1cc2oc3cc(O)c(O)cc3c(-c3ccccc3[N+](=O)[O-])c-2cc1O	9	1	31*	-4	24
CCOc1cc(C(=O)O/N=C(\N)c2ccc([N+](=O)[O-])cc2)cc(OCC)c1OCC	76*	0	-4	?	4
CC(C)Oc1ccc(C2c3c(oc4ccccc4c3=O)C(=O)N2CCCN2CCOCC2)cc1 (centres undefined)	-10	-1	19	2	16
O=C(CC1NCCc2ccccc21)Nc1ccc(Cl)cc1 (centres undefined)	-22	5	44*	-1	-40
O=c1c2cc(N3CCOCC3)ccc2[nH]c(=S)n1CCN1CCCC1	-12	0	6	-2	-6
COC(=O)c1cc(CNC(=O)c2ccc(S(=O)(=O)N(C)c3ccccc3)cc2)ccc1OC	-11	0	74*	-1	-25
COc1ccccc1C(=O)NNC(=O)c1cccc(C)c1	-4	2	-2	-7	2
Cc1noc(/C=C/NCc2cccnc2)c1S(=O)(=O)N(C)CC(=O)N1CCc2ccccc21	-6	-1	57*	-3	-8
Cc1ccc(NC(=O)C2OCCc3ccccc32)cc1C (centres undefined)	-7	-2	42*	-4	12
SMILES	D2 PAM-1	D2 ag-1	D2 antagonist	D2 ag-2	D2 PAM-2
COc1ccc(S(=O)(=O)N2CCCCC2)cc1NC(=O)Cc1cccs1	10	0	38*	-1	-11
COc1ccccc1N1CCN(CCCn2c(=S)[nH]c3ccccc3c2=O)CC1	-36	9	82*	2	-30
Cc1ccc(-c2cn(-c3ccccc3)c(SCC(N)=O)n2)cc1C	6	-1	10	-3	-7
Cc1ccc(Cl)cc1-n1c(CCC(=O)O)ccc1-c1cccs1	nt	0	nt	nt	12
Cc1ccc(NC(=O)CN2CCN(C(=O)c3ccco3)CC2)cc1S(=O)(=O)N(C)C	30	nt	nt	45*	nt
CC(=O)Nc1ccc(S(=O)(=O)N2CCN(CC(=O)N3CCOCC3)CC2)cc1	-13	1	37*	-4	-3
